# Test results taken from PubChem BioAssay.
# Activity calls are given as the source filed them.
# Legend:
# [1] = small molecules captured by biotinylated probe aFSTL3 – biochemical, small-molecule microarray, fluorescence 635/667, stem cell growth factor project, primary screen (AID 1064); details: higher = more signal;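 further: measures binding of the biotinylated anti-FSTL3 antibody to printed compounds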
# [2] = binders from COS7 lysate, DM2A8 probe, primary screen, torsin A project, cell lysate, small-molecule microarray, fluorescence 635/667 (AID 1065); details: higher = more signal, COS7 lysate expressing mutant human TOR1A
# [3] = small molecules captured by biotinylated probe aFGF2 – biochemical, small-molecule microarray, fluorescence 635/667, stem cell growth factor project, primary screen (AID 1067); details: higher = more signal;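 further: measures binding of biotinylated aFGF2 protein to printed compounds on slides; z-score merges feature fluorescence and signal-to-noise across triplicate slides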
# [4] = small molecules captured by biotinylated probe aFGF10 – biochemical, small-molecule microarray, fluorescence 635/667, stem cell growth factor project, primary screen (AID 1071); details: higher = more signal;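 further: score merges 667 nm spot intensity and signal to noise from triplicate slides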
# [5] = molecular target: Neurogenic locus notch homolog protein 2 (Homo sapiens) (UniProt Q04721); test: small molecules binding Notch2 protein – biochemical, small-molecule microarray, 635 nm fluorescence, stem cell growth factors, primary screen (AID 1073); details: higher = more signal
# Neurogenic locus notch homolog protein 2 (Homo sapiens), sequence (Q04721 whole entry, looked up, canonical isoform): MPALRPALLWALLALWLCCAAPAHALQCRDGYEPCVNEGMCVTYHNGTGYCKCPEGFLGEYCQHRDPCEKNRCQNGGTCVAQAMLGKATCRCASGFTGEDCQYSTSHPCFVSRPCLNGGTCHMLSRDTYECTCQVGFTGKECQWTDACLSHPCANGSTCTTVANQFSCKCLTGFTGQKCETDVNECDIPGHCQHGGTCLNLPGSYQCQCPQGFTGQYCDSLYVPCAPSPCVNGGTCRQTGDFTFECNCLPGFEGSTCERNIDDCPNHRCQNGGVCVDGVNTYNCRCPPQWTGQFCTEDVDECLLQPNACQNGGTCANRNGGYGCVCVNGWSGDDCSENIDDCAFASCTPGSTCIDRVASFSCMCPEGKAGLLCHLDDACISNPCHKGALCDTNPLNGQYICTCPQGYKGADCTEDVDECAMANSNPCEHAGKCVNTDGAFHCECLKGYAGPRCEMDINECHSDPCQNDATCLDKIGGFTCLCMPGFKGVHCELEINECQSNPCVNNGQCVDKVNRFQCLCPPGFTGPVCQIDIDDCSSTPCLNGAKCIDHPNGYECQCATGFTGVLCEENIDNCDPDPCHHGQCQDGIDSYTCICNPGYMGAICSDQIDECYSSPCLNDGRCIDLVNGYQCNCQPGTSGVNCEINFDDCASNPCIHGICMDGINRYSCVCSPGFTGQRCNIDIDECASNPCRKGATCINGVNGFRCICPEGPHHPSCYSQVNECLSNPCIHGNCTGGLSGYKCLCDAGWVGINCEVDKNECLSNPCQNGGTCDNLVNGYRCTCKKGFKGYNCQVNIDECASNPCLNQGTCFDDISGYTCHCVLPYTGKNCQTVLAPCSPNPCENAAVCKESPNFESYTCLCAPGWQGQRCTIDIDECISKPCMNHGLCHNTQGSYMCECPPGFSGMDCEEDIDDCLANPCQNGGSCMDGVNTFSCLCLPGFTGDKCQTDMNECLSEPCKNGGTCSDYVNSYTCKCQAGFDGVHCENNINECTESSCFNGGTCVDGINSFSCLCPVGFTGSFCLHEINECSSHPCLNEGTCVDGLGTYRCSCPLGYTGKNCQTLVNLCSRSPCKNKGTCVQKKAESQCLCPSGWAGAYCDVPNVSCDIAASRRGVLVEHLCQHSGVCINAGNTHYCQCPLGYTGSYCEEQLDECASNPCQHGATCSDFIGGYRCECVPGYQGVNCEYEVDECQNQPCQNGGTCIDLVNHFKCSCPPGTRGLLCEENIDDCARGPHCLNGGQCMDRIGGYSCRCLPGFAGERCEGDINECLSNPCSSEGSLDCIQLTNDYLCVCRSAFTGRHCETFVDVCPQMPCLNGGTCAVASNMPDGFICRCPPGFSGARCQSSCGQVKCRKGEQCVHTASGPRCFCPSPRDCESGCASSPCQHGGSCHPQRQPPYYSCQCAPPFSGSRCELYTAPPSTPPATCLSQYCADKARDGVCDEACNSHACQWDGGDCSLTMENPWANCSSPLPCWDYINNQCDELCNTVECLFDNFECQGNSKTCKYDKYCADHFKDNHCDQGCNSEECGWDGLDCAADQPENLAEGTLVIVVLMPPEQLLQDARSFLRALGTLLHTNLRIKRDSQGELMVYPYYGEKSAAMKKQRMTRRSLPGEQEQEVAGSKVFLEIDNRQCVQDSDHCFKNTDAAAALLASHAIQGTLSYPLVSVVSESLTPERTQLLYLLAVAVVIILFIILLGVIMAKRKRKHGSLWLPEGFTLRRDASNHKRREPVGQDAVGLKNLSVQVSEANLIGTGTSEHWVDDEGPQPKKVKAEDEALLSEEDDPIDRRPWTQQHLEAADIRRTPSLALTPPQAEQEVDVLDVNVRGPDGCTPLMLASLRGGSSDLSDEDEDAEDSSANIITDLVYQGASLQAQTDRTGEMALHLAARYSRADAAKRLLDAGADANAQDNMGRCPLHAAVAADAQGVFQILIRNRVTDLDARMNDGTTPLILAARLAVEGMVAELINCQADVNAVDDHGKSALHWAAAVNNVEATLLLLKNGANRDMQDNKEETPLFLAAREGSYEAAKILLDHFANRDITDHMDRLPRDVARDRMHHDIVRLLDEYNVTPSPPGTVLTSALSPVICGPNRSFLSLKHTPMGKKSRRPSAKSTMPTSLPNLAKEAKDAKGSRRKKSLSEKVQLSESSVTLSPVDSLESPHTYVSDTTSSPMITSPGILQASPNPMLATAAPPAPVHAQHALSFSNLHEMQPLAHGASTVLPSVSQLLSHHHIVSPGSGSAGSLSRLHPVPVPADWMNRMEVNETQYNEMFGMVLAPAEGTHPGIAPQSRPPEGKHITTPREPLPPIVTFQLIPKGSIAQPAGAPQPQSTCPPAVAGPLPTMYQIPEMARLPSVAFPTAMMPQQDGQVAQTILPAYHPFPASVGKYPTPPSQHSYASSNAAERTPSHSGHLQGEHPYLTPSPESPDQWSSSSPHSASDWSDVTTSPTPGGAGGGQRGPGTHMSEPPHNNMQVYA
# [6] = molecular target: Pro-neuregulin-1, membrane-bound isoform (Homo sapiens) (UniProt Q02297); test: small molecules binding neuregulin-1 protein – biochemical, small-molecule microarray, fluorescence 635/667, psychiatric disease protein project, primary screen (AID 1075); details: NRG1 binding, 635 nm fluorescence, higher = more signal;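 further: score combines 667 nm spot fluorescence with signal to noise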
# Pro-neuregulin-1, membrane-bound isoform (Homo sapiens), sequence (Q02297 whole entry, looked up, the tested form may be a part, canonical isoform): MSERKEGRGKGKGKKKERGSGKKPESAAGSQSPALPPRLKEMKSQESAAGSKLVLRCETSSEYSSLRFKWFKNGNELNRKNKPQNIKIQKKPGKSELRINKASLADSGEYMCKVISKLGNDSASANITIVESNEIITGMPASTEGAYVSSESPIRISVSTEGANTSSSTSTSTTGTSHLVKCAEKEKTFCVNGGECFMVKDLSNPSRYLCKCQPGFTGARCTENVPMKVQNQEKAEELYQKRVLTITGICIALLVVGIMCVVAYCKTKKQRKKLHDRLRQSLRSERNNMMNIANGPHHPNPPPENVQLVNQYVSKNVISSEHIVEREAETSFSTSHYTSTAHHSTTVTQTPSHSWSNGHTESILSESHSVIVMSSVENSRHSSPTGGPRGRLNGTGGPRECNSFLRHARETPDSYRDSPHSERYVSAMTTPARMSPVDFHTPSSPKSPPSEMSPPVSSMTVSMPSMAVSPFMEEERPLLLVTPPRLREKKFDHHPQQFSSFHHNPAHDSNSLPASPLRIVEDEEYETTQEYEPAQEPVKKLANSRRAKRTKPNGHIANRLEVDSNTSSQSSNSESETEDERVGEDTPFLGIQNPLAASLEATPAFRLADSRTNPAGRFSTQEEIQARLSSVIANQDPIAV
# [7] = system: Neuregulin-1 EGF-like domain; test: small molecules binding NRG1 EGF domain – biochemical, small-molecule microarray, 635 nm fluorescence, primary screen (AID 1081); details: higher = more signal;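 further: binding of the protein to compounds printed on small-molecule microarray slides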
# [8] = FRG1 expression reporter modulators in myotubes – cell-based, C2C12 myotubes, firefly/Renilla luciferase, luminescence, FRG1 inhibition for FSHD, primary screen (AID 1084); details: FRG1 promoter luciferase, higher = more signal, called active from +8 up or from −8 down
# [9] = small molecules captured by biotinylated probe aFST – biochemical, small-molecule microarray, fluorescence 635/667, stem cell growth factor project, primary screen (AID 1086); details: higher = more signal;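 further: score merges 667 nm fluorescence with signal-to-noise of each printed compound spot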
# [10] = binders of probe aHhip on microarray, primary screen, stem cell growth factor project, biochemical, small-molecule microarray, fluorescence 635/667 (AID 1087); details: higher = more signal;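 further: score merges spot fluorescence at 667nm with spot signal to noise ratio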
# [11] = system: PRMT1 (protein arginine N-methyltransferase 1); test: small molecules binding arginine methyltransferase PRMT1 – biochemical, small-molecule microarray, 635 nm fluorescence, primary screen (AID 1088); details: higher = more signal;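 further: binding of Prmt1 protein to compounds spotted on small-molecule microarray slides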
# [12] = growth effects on S. cerevisiae YJM789 – YJM789 clinical isolate, OD600, 24 h, basal, primary screen (AID 1089); details: higher = more signal, called active from +8 up or from −8 down;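 further: growth of clinical yeast isolate S. cerevisiae YJM 789 seeded 1000 cells per well; test concentration not given here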
# [13] = S. pombe growth modifiers, basal conditions – strain 972, OD600, 24 h, no modulator, primary screen (AID 1090);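 further: basal condition with compound alone and no growth modifier present; test concentration not given here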; details: S. pombe 972 growth, higher = more signal, called active from +8 up or from −8 down
# [14] = budding yeast growth modifiers under rapamycin – strain BY4716, OD600, 96 h, primary screen (AID 1091); further: test concentration not given here; details: S. cerevisiae BY4716 + rapamycin, higher = more signal, called active from +8 up or from −8 down
# [15] = molecular target: Torsin-1A-interacting protein 2 (Homo sapiens) (UniProt Q8NFQ8); test: small molecules binding lysate-expressed LULL1 – cell lysate, human LULL1 lysate, 635/667 nm fluorescence, primary screen (AID 1092); details: small-molecule microarray, hLULL1 lysate binding, 635 nm fluorescence; higher = more signal;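 further: probe is lysate of COS7 cells overexpressing human LULL1; score merges per-feature 667 nm fluorescence with signal-to-noise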
# Torsin-1A-interacting protein 2 (Homo sapiens), sequence (Q8NFQ8 whole entry, looked up): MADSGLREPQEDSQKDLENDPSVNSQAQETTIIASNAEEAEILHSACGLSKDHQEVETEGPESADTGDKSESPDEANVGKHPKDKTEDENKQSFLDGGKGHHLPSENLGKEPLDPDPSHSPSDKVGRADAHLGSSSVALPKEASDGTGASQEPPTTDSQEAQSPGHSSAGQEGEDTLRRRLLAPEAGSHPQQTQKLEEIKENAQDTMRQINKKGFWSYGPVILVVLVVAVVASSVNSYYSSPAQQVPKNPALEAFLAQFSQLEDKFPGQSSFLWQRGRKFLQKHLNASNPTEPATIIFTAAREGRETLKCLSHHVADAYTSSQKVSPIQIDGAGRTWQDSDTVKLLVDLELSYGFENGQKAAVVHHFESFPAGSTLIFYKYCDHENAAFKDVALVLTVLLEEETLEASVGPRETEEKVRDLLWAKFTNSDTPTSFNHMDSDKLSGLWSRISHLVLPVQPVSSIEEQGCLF
# [16] = optical density change of DRC41 E. coli – strain DRC41, OD650, 24 h, E. coli filamentation project, primary screen (AID 1093);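 further: MC1000 strain lacking acrAB efflux and sulA so SOS filamentation is blocked; test concentration not given here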; details: E. coli DRC41 growth, higher = more signal, called active from +8 up or from −8 down
# [17] = probe aLefty2 binding to arrayed compounds – biochemical, biotinylated probe, 635/667 nm fluorescence, primary screen (AID 1094); details: small-molecule microarray, higher = more signal;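 further: score merges spot fluorescence near 667 nm with spot signal-to-noise ratio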
# [18] = system: Noggin (protein binding on small-molecule microarray); test: small molecules binding Noggin protein – biochemical, 635/667 nm fluorescence, primary screen (AID 1095); details: 635 nm fluorescence, higher = more signal;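 further: score merges 667 nm feature fluorescence with signal to noise over triplicate slides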
# [19] = molecular target: Neurogenic locus notch homolog protein 3 (Homo sapiens) (UniProt Q9UM47); test: small molecules binding NOTCH3 protein – biochemical, 635/667 nm fluorescence, primary screen (AID 1096); details: small-molecule microarray, 635 nm fluorescence, higher = more signal
# [20] = probe aEGFR binding to arrayed compounds – biochemical, biotinylated probe, 635/667 nm fluorescence, primary screen (AID 1097); details: small-molecule microarray, higher = more signal;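 further: probe is a biotinylated anti-EGFR antibody binding compounds printed on slides; score combines fluorescence near 667 nm and signal to noise of each spot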
SMILES,composite z-score [1],composite z-score [2],composite z-score [3],composite z-score [4],composite z-score [5],composite z-score [6],composite z-score [7],z-score [8],composite z-score [9],composite z-score [10],composite z-score [11],z-score [12],z-score [13],z-score [14],composite z-score [15],z-score [16],composite z-score [17],composite z-score [18],composite z-score [19],composite z-score [20]
CCOC(=O)C1=C[C@@H](C(C)(C)C)N(S(=O)(=O)c2ccc(C)cc2)[C@H]1c1ccc(C#N)cc1,0.116,0.255,-0.0181,0.707,1.35,1.32,1.22,-0.793 (inactive),0.313,0.144,1.56,0.3 (inactive),2.17 (inactive),1.75 (inactive),2.88,0.0374 (inactive),0.419,0.198,1.01,0.126
C=C(COC)/C(=C/C[C@@H](OC(C)=O)c1ccccc1OCCO)c1cnc2ccccc2c1,-0.0428,1.58,-0.0695,0.339,1.03,1.23,1.13,-0.305 (inactive),0.278,-0.169,1.56,0.27 (inactive),-0.614 (inactive),-0.112 (inactive),0.895,0.359 (inactive),-0.154,1.64,1.09,-0.0828
COCCOC(=O)N1C(=O)[C@@]2(c3cc(C#CCC(C(=O)OC)C(=O)OC)ccc31)[C@H](C(=O)Nc1nc3ccccc3s1)[C@H]1C(=O)O[C@H](c3ccccc3)[C@H](c3ccccc3)N1[C@@H]2c1ccc(O)cc1,-0.566,0.304,0.412,0.742,1.45,0.158,1.3,0.203 (inactive),0.805,0.314,1.53,1.42 (inactive),0.431 (inactive),1.16 (inactive),2.51,0.28 (inactive),0.0085,0.92,1.04,0.107
COC(=O)[C@@]1(Cc2ccc(OC)cc2)[C@H]2c3cc(C(=O)N(C)C)[nH]c3C[C@H]2CN1C(=O)c1ccccc1,-0.231,-0.884,0.0992,0.304,0.793,0.882,0.977,1.04 (inactive),0.019,-0.0905,-0.614,0.0372 (inactive),1.15 (inactive),0.0745 (inactive),0.982,0.0515 (inactive),0.096,-0.337,0.201,-0.0594
C=C(C)[C@@H]1CC=C(C(O)C2C=CC3C(=O)N(c4ccccc4)C(=O)C3N2Nc2ccc([N+](=O)[O-])cc2)CC1 (stereo not given in full),-0.308,0.356,-0.0784,1.05,1.61,1.07,1.24,-0.0111 (inactive),1.57,0.167,1.55,-0.0158 (inactive),0.348 (inactive),3.6 (inactive),3.57,-1.96 (inactive),-0.0357,0.939,1.05,-0.0435
CN(C)C(=O)[C@@]1(Cc2ccccc2CN=[N+]=[N-])COC(c2ccc(OCCCO)cc2)=N1,0.695,-0.445,-0.085,-0.0663,0.0696,1.63,1.1,-2.47 (inactive),0.681,-0.134,0.688,-0.352 (inactive),-7.06 (inactive),31.3 (active),2.65,2.21 (inactive),0.0781,-0.543,0.132,-0.152
O=C1O[C@H](Cc2ccccc2)[C@@H]2[C@H]3C=CCCC=C3CN2[C@H]1Cc1ccc(O)cc1,-0.117,-0.0933,-0.0692,-0.026,-0.562,-0.465,0.0706,0.0201 (inactive),0.142,0.0976,-1.14,-0.055 (inactive),-1.54 (inactive),-0.621 (inactive),-0.145,0.222 (inactive),-0.0591,-0.0371,-0.268,-0.0958
O=C1C2C=CC(C(O)c3c(F)cccc3Cl)N(Nc3ccc([N+](=O)[O-])cc3)C2C(=O)N1c1ccccc1 (stereo not given),0.0505,0.572,0.147,0.89,1.61,1.12,1.01,-1.18 (inactive),1.37,-0.0618,1.55,-1.01 (inactive),1.35 (inactive),4.59 (inactive),3.54,0.636 (inactive),0.13,0.432,1.09,-0.0021
O=C1[C@@H]2[C@@H](CC(COc3ccccc3)=C([C@H](O)CCc3ccccc3)[C@@H]2CO)C(=O)N1Cc1ccccc1,-0.379,0.364,-0.187,0.0395,0.719,0.433,1.01,-0.643 (inactive),0.391,0.0176,1.08,0.77 (inactive),0.369 (inactive),3.2 (inactive),1.39,0.707 (inactive),-0.176,0.127,0.453,-0.0828
C=CCC(OC(C)=O)[C@@H]1[C@@H](N(Cc2ccc(-c3ccccc3)cc2)C(=O)c2cccc3ccccc23)c2cc(OCCCO)ccc2N1C(=O)Cc1ccc(OC)cc1 (stereo not given in full),0.0714,-0.205,-0.108,-0.234,-0.559,-0.229,-0.757,-0.72 (inactive),0.165,3.52,-0.159,-0.774 (inactive),0.0643 (inactive),-0.631 (inactive),-0.203,-1.09 (inactive),0.0748,0.417,-0.477,0.122
